Wnt act = Wnt/beta-catenin pathway activation | Wnt/beta-catenin reporter cell assay, activator, plate reader | activation, % at 9.35 µM | 300,000 tested, 1.2% active; in the data active = activation above about 30%, passing the limit was not always enough;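 note: 0% = neutral control wells and 100% = positive control wells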
FXN GAA850 act = frataxin GAA850 promoter activation; HEK293 lucGAA850 FXN promoter luciferase reporter, 24 h; percent of 10 µM SAHA response; activation, % at 6 µM; 360,000 tested, 0.56% active; AID 540364;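 active = activation above the average of all compounds screened plus 3 SD, cutoff fixed separately per campaign, cut at about 7.5% in these data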;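 note: 0% = DMSO wells and 100% = 10 µM SAHA wells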
AHR activator = activates the human aryl hydrocarbon receptor. activation, % at 5 µM. P35869. AHR-responsive luciferase reporter cells, luminescence. 320,000 tested, 2.5% active; in the data active = activation above about 47%;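 note: 0% = vehicle wells and 100% = reference agonist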
Target sequence (P35869 whole entry, looked up): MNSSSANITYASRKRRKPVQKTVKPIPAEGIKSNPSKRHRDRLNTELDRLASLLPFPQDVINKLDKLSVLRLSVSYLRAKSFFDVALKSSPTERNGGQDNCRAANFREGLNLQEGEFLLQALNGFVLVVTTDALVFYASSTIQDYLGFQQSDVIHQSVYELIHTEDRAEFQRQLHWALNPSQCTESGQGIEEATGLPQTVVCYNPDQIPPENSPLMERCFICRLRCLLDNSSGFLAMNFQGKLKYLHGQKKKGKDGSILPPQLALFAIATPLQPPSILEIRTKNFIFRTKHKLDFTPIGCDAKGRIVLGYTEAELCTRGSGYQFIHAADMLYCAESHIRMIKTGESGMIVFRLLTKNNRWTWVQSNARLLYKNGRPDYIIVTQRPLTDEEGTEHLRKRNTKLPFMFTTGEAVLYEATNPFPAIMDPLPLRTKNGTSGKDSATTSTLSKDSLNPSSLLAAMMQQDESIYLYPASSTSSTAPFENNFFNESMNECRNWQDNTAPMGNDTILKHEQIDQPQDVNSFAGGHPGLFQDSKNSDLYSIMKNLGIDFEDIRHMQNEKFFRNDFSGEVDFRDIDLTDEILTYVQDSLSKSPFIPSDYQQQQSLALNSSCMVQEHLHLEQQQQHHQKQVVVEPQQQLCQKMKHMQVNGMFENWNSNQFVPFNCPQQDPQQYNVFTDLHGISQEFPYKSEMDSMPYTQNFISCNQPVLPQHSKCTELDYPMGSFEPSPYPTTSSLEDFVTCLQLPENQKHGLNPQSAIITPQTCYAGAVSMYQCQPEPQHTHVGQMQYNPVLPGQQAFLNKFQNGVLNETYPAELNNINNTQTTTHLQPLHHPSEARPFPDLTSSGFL
esBAF inh = inhibitors of esBAF chromatin remodeling in mouse ES cells. Bmi1-luciferase knock-in reporter, 24 h; 100% = twice the neutral-well signal. reporter increase, % at 12.5 µM. 350,000 tested, 2% active; in the data active = activation above about 40%;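 note: 0% = median of the plate's neutral control wells and 100% = double that signal; a rise in the Bmi1 reporter signal indicates esBAF inhibition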
MITF TRPM1 HTS = MITF TRPM1 promoter activation in melanoma cells; SK-MEL-5 TRPM1-promoter luciferase, 24 h; % of positive control, neutral wells = 0; activation, % at 12.5 µM; 300,000 tested, 0.75% active; AID 588334;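 active = mean activation of at least 80% with every replicate also reaching 80%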;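 note: 0% = neutral control wells and 100% = parthenolide positive control wells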
GAA30 FXN cntr = activates GAA30 frataxin promoter, counter-screen for GAA850 activators; shares compounds with FXN GAA850 act; HEK293 lucGAA30 FXN promoter luciferase, 24 h; DMSO = 0%, 5 µM ipriflavone = 100%; activation, % at 6 µM; 1,900 tested, 66% active; AID 588350;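 active = mean activation above the mean of solvent-only control wells plus 3 SD, cut at about 22% in these data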;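 note: counterscreen of GAA850 promoter hits where activity marks nonselective or luminescence artifacts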
FXN GAA850 conf = confirmation of GAA850 frataxin (FXN) promoter activators; activation, % at 6 µM; 1,900 tested, 86% active; HEK293 lucGAA850 FXN promoter luciferase reporter, 24 h; 100% = activation by SAHA; shares compounds with FXN GAA850 act; AID 588351;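 active = mean activation above a set limit taken from the primary screen, cut at about 8% in these data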;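 note: 0% = DMSO wells and 100% = 10 µM SAHA wells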
Ring1 derepress = de-represses Ring1 in mouse ESCs, confirming esBAF inhibition; shares compounds with esBAF inh; 550 tested, under 10 active; fold change at 33 µM; mouse ESC E14, Ring1 mRNA RT-qPCR fold change;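 active = Ring1 gene expression raised more than 2-fold over untreated cells in both replicates at either tested dose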;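 note: Ring1 transcript normalised to actin housekeeping signal by TaqMan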
Fgf4 repress = represses Fgf4 in mouse ESCs, confirming esBAF inhibition | mouse ESC E14, Fgf4 mRNA qPCR fold change; stronger effect = lower value | Fgf4 expression fold change at 33 µM | 550 tested, 4% active | shares compounds with esBAF inh;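 active = Fgf4 expression under 0.8 fold of control in both repeat measurements at one or both tested doses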;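 note: Fgf4 transcript normalised to actin in duplex TaqMan qPCR; cells exposed to compound for 24 h before lysis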
Bmi1 derepress = de-represses Bmi1 in mouse ESCs, confirming esBAF inhibition. fold change at 33 µM. shares compounds with esBAF inh. mouse ESE14 ES cells, Bmi1 mRNA qPCR fold; stronger effect = higher value. 550 tested, under 10 active;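 active = Bmi1 expression fold change above 6 at either tested concentration, seen in replicate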;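 note: higher fold means more Bmi1 de-repression and stronger esBAF inhibition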
A549 cytotox = A549 cell cytotoxicity; plate reader; AID 743188; 550 tested, under 10 active; shares compounds with esBAF inh; cell viability change % (negative = cytotoxic), % at 25 µM, hits read low; call rule not given here
HepG2 tox SP = HepG2 cell cytotoxicity at single point. plate reader; stronger effect = lower value. 550 tested, 4% active. AID 743189. activity change, negative = inhibition, % at 25 µM. shares compounds with esBAF inh; in the data active = activity change below about -50%
HEK293 cytotox SP = kills or reduces viability of HEK293 cells; shares compounds with esBAF inh; HEK293 cytotoxicity, plate reader; activity change, negative = inhibition, % at 25 µM, hits read low; 550 tested, 3% active; AID 743190; in the data active = activity change below about -38%, passing the limit was not always enough
Numbers without * were called inactive; / = no result shown. This is a sample that favours compounds with a hit; in the whole collection about 4.2% have one here.

SMILES	Wnt act	FXN GAA850 act	AHR activator	esBAF inh	MITF TRPM1 HTS	GAA30 FXN cntr	FXN GAA850 conf	others
Cc1ccc(N2C(=O)CS(=O)C(c3ccccc3)C2=O)cc1C (stereo unspecified)	22.1	8.2*	1.5	/	42.8	58.1*	16.4*
CN1c2ccc(-c3cccc(F)c3)cc2[C@@H]2[C@@H](CCN2C(=O)c2ccncc2)[C@@H]1CO	/	/	/	7.2	/	/	/
Cc1ccc(-c2nn3c(C)nnc3s2)cc1NC(=O)C(C)C	-3.5	0.8	33.8	-0.1	-7.1	/	/
COc1ccc(C2=NS(=O)(=O)N(C)C(C(=O)Nc3ccc4c(c3)OCO4)=C2)cc1	0.6	-0.2	34.7	4.1	1.1	/	/
CCn1c(=O)[nH]c(=O)c2c(N)c(C(=O)c3cc(F)ccc3F)sc21	-0.7	8.7*	7.5	-5.0	-1.1	23.1*	17.6*
Cc1ccccc1-c1nnc(-c2cccs2)o1	2.5	8.0*	18.7	42.1*	48.7	105.7*	30.1*
O=C(Oc1c(CN2CCOCC2)cc(Cl)c2cccnc12)c1ccccc1F	19.1	7.7*	8.4	/	-67.9	11.6	14.0*
Cc1ccc(C)c(N/C(N)=N/c2nc(C)cc(C)n2)c1	-0.4	-1.3	29.1	-3.6	21.7	/	/
c1ccc(Cn2cnc3ccccc32)cc1	/	10.9*	-1.7	105.8*	63.4	119.8*	44.0*	Ring1 derepress=1.38;Fgf4 repress=1.05;Bmi1 derepress=1.67;A549 cytotox=-0.2;HepG2 tox SP=-24.3;HEK293 cytotox SP=-10.0
CCNc1nc(NCC)nc(N/N=C/c2ccc(OC)cc2)n1	-0.4	1.4	18.2	/	/	/	/
CN(C)C(=O)[C@H]1[C@H](CO)[C@H]2Cn3c(ccc(-c4cccc(F)c4)c3=O)[C@@H]1N2Cc1ccccc1	/	/	/	-0.9	/	/	/
C=CCn1c(C)cc(C(=O)CN2NS(=O)(=O)c3ccccc3C2=O)c1C	2.7	7.7*	21.6	/	63.7	12.8	31.6*
CC(C)NC(=O)N(C)C[C@@H]1OCCCC[C@@H](C)Oc2ccc(NC(=O)Nc3ccc4c(c3)OCO4)cc2C(=O)N([C@@H](C)CO)C[C@H]1C	/	/	/	-2.4	/	/	/
c1ccc(-c2cc3nccc(-c4ccccn4)n3n2)cc1	19.0	8.0*	38.1	/	126.7*	106.0*	28.7*
COc1ccc(C=C2c3ccccc3C(=O)c3ccccc32)c(OC)c1	8.9	-1.1	4.0	/	/	/	/
N#C/C(=C\c1cccc(Oc2ccc(C(F)(F)F)cc2[N+](=O)[O-])c1)c1nc2ccccc2[nH]1	/	8.0*	9.8	2.2	-2.3	22.7*	7.9*
NNC(=O)c1ccc(Cn2cc(Cl)cn2)cc1	/	0.7	22.6	-2.8	-14.1	/	/
Nc1ccccc1C#CC(=O)c1ccccc1	-11.3	13.6*	8.8	-77.8	-92.3	-7.7	-0.1
Cc1cccc(Nc2nc(-c3sc(C)nc3C)cs2)c1	8.2	8.5*	70.0*	69.0*	/	96.5*	32.5*	Ring1 derepress=1.19;Fgf4 repress=0.948;Bmi1 derepress=1.7;A549 cytotox=-1.2;HepG2 tox SP=-15.6;HEK293 cytotox SP=-22.7
